In PubChem BioAssay AID931 (National Center for Advancing Translational Sciences (NCATS), 2007) one finds Potency data, which are given here for three molecules.

Inconclusive results are not listed. Calls of active or inactive are those of the source. Calls come from the whole dose curve; as a rule, active = well fitted cell-killing curve with a large enough effect; inconclusive = small, poorly fitted or top-dose-only effect; inactive = flat fitted curve, though single readings scatter.

This experiment in a line: Confirmation and Secondary Assay for Modulators of Hemoglobin Beta Chain Splicing at IVS2 654 locus: Cytotoxicity. The following applies: HBB IVS2-654 splicing reporter cells. From the text: NIH Chemical Genomics Center [NCGC]
NIH Molecular Libraries Screening Centers Network [MLSCN]
PI Name: Dr. Ryszard Kole
Modulation of Alternative Splicing as Therapy
Abnormal splicing is associated with a number of diseases, including cancer and genetic diseases such as cystic fibrosis, muscular dystrophy and beta-thalassemia. Alteration of disease associated splicing patterns provides a promising target for treatment. […] Mutations in the second intron of the b-globin gene at positions 654 or 705 are clinically relevant and cause mis-splicing which results in an out of frame gene product.
Examination of toxicity of select compounds in EGFP-654 HeLa Cells
HeLa cell lines were stably transfected with a construct in which the EGFP (enhanced green fluorescent protein) cDNA was interrupted by the second intron of the beta-globin gene (IVS2-654). The ISV2 intron contains mutations which cause mis-splicing of EGFP and premature termination of EGFP which results in a nonfluorescent protein product. […] Expression of the transgene was driven by the CMV promoter. Compounds, and related structures identified in the primary screen as potential splicing modulation were examined for their effects on cell toxicity in this follow up assay .
NCGC Assay Protocol Summary:
Toxicity Screening. Freshly thawed HeLa EGFP-654 cells were seeded in 5 ul of optimem media (Invitrogen) containing 2 % fetal calf serum (Hyclone) and 1x penicillin/streptomycin (Invitrogen) at a concentration of 500 cells per well in 1536-well plates. Cells were incubated overnight at 37C in 5% CO2. The next day, cells were treated with DMSO, 500 nM antisense ISV2 654 PNA control oligo, or library compound and allowed to grow at 37C in 5% CO2 for 2 days. Cells were treated with 5 ul/well of freshly prepared ATPlite (Perkin Elmer) and cells were allowed to lyse at room temperature for 5 minutes. Luminescence was captured on an Viewlux CCD imager (Perkin Elmer) using a 15 second integration time and cell death was measured by comparing compound treatments to DMSO treatment (no cell death). […]
For the molecule `CC(=O)[O][Hg][c]1ccccc1`, the Potency was 12.6 µM (active).

As to `[Cl-].[Cl-].[Hg+2]`, the Potency is 0.398 µM (active).

For `O=c1[nH]cc(F)c(=O)[nH]1`, the Potency is 12.6 µM (active).
